PubChem BioAssay AID1159580 (chemical genetic matrix, 2015)
The campaign covered roughly 5,500 compounds. About 2,000 (36%) were called active. Roughly 18% stayed inconclusive and do not appear here. Rule as the data show it: active = normalized growth mostly below about 0.91 (no sharp cut-off); inconclusive = no clear call, values can overlap the other calls; inactive = mostly above about 0.92. This is one part of the list.

Assay: chemical genetic growth profiling, strain panel (AID 1159580);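 also: tested at 20 µM; growth read once vehicle control cultures reached saturation at 30 °C; 1 = growth at the plate median or of vehicle wells; lower values mean less growth of the strain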
Settings: S. cerevisiae deletion strains, growth OD
[1] = locus YAL021C, strain ccr4, stronger effect = lower value
[2] = locus YAL026C, strain drs2, stronger effect = lower value
[3] = locus YAL030W, strain snc1, stronger effect = lower value
[4] = locus YBL061C, strain skt5, stronger effect = lower value
[5] = locus YBR009C, strain hhf1, stronger effect = lower value
[6] = locus YBR023C, strain chs3, stronger effect = lower value
[7] = locus YBR171W, strain sec66, stronger effect = lower value
[8] = locus YBR231C, strain swc5, stronger effect = lower value
[9] = locus YBR279W, strain paf1, stronger effect = lower value
[10] = locus YCL011C, strain gbp2, stronger effect = lower value
[11] = locus YCL016C, strain dcc1, stronger effect = lower value
[12] = locus YCL069W, strain vba3, stronger effect = lower value
[13] = locus YCR088W, strain abp1, stronger effect = lower value
[14] = locus YDL005C, strain med2, stronger effect = lower value
[15] = locus YDL040C, strain nat1, stronger effect = lower value
[16] = locus YDR001C, strain nth1, stronger effect = lower value
[17] = locus YDR069C, strain doa4, stronger effect = lower value
[18] = locus YDR137W, strain rgp1, stronger effect = lower value
[19] = locus YDR159W, strain sac3, stronger effect = lower value
[20] = locus YDR297W, strain sur2, stronger effect = lower value
[21] = locus YDR334W, strain swr1, stronger effect = lower value
[22] = locus YDR335W, strain msn5, stronger effect = lower value
[23] = locus YDR392W, strain spt3, stronger effect = lower value
[24] = locus YEL003W, strain gim4, stronger effect = lower value
[25] = locus YEL037C, strain rad23, stronger effect = lower value
[26] = locus YEL061C, strain CIN8 (second series), stronger effect = lower value
[27] = locus YER015W, strain faa2, stronger effect = lower value
[28] = locus YER016W, strain bim1, stronger effect = lower value
[29] = locus YER111C, strain swi4, stronger effect = lower value
[30] = locus YER155C, strain BEM2 (second series), stronger effect = lower value
[31] = locus YFR010W, strain ubp6, stronger effect = lower value
[32] = locus YGL167C, strain pmr1, stronger effect = lower value
[33] = locus YGL173C, strain kem1, stronger effect = lower value
[34] = locus YGL227W, strain vid30, stronger effect = lower value
[35] = locus YGL240W, strain doc1, stronger effect = lower value
[36] = locus YGL253W, strain hxk2, stronger effect = lower value
[37] = locus YHR013C, strain ard1, stronger effect = lower value
[38] = locus YHR027C, strain rpn1, stronger effect = lower value
[39] = locus YHR142W, strain chs7, stronger effect = lower value
[40] = locus YJL092W, strain hpr5, stronger effect = lower value
[41] = locus YJL095W, strain BCK1 (second series), stronger effect = lower value
[42] = locus YJL115W, strain asf1, stronger effect = lower value
[43] = locus YJL129C, strain trk1, stronger effect = lower value
[44] = locus YJL154C, strain vps35, stronger effect = lower value
[45] = locus YJL164C, strain tpk1, stronger effect = lower value
[46] = locus YJL166W, strain qcr8, stronger effect = lower value
[47] = locus YJL187C, strain SWE1, stronger effect = lower value
[48] = locus YKL160W, strain elf1, stronger effect = lower value
[49] = locus YKR026C, strain gcn3, stronger effect = lower value
[50] = locus YKR091W, strain srl3, stronger effect = lower value
[51] = locus YLL001W, strain dnm1, stronger effect = lower value
[52] = locus YLL026W, stronger effect = lower value
[53] = locus YLL041C, strain sdh2, stronger effect = lower value
[54] = locus YLR027C, strain aat2, stronger effect = lower value
[55] = locus YLR221C, strain rsa3, stronger effect = lower value
[56] = locus YLR258W, strain gsy2, stronger effect = lower value
[57] = locus YLR262C, strain YPT6 (second series), stronger effect = lower value
[58] = locus YLR320W, strain mms22, stronger effect = lower value
[59] = locus YLR342W, strain FKS1, stronger effect = lower value
[60] = locus YLR357W, strain rsc2, stronger effect = lower value
[61] = locus YLR370C, strain arc18, stronger effect = lower value
[62] = locus YLR384C, strain iki3, stronger effect = lower value
[63] = locus YML120C, strain ndi1, stronger effect = lower value
[64] = locus YMR058W, strain fet3, stronger effect = lower value
[65] = locus YMR125W, strain sto1, stronger effect = lower value
[66] = locus YMR129W, stronger effect = lower value
[67] = locus YMR205C, strain PFK2, stronger effect = lower value
[68] = locus YMR231W, strain pep5, stronger effect = lower value
[69] = locus YNL071W, strain lat1, stronger effect = lower value
[70] = locus YNL209W, strain ssb2, stronger effect = lower value
[71] = locus YNL248C, strain rpa49, stronger effect = lower value
[72] = locus YNL322C, strain KRE1 (second series), stronger effect = lower value
[73] = locus YNR049C, strain mso1, stronger effect = lower value
[74] = locus YOR001W, strain rrp6, stronger effect = lower value
[75] = locus YOR070C, strain gyp1, stronger effect = lower value
[76] = locus YOR080W, strain dia2, stronger effect = lower value
[77] = locus YOR083W, strain WHI5, stronger effect = lower value
[78] = locus YOR106W, strain vam3, stronger effect = lower value
[79] = locus YOR265W, strain rbl2, stronger effect = lower value
[80] = locus YOR270C, strain vph1, stronger effect = lower value
[81] = locus YOR290C, strain snf2, stronger effect = lower value
[82] = locus YPL051W, strain arl3, stronger effect = lower value
[83] = locus YPL078C, strain atp4, stronger effect = lower value
[84] = locus YPL106C, strain sse1, stronger effect = lower value
[85] = locus YPL240C, strain hsp82, stronger effect = lower value

Measured: normalized growth

COc1cc(OC)c2c(=O)c(-c3ccccc3)coc2c1
active: [2] 0.895 | locus YDR195W, strain ref2 1.22 [resistant] | [23] 0.637 | [30] 0.596 | [35] 0.835 | [39] 0.824 | [58] 0.87 | [69] 0.807 | [80] 0.767
inactive: [1] 0.991 | [3] 0.991 | [4] 0.958 | [5] 0.928 | [6] 0.915 | [7] 1.01 | [8] 0.951 | [9] 0.953 | [10] 0.936 | [11] 0.965 | [12] 0.982 | [13] 0.993 | [14] 1.04 | [15] 0.99 | [16] 0.994 | [17] 1.02 | [18] 0.911 | [19] 0.963 | [20] 0.995 | [21] 1 | [22] 0.98 | [24] 0.967 | [25] 0.998 | [26] 1 | [27] 0.956 | [28] 1 | [29] 1.02 | [31] 1.01 | [32] 0.985 | [33] 0.985 | [34] 1 | [36] 0.935 | [37] 0.974 | [38] 1 | [40] 0.994 | [41] 0.979 | [42] 1 | [43] 0.964 | [44] 1 | [45] 0.935 | [46] 0.934 | [47] 0.997 | [48] 0.93 | [49] 0.99 | [50] 0.996 | [51] 0.941 | [52] 0.99 | [53] 0.991 | [54] 0.947 | [55] 0.947 | [56] 0.925 | [57] 0.91 | [59] 0.911 | [60] 1.03 | [61] 0.939 | [62] 1 | [63] 0.946 | [64] 0.978 | [65] 0.971 | [66] 0.999 | [67] 0.954 | [68] 0.994 | [70] 0.984 | [71] 0.995 | [72] 0.972 | [73] 1.01 | [74] 0.96 | [75] 0.976 | [76] 1.01 | [77] 0.902 | [78] 0.89 | [79] 1 | [81] 0.893 | [82] 0.936 | [83] 0.933 | [84] 1.01 | [85] 0.986

COc1ccc(-c2coc3cc(OC)cc(OC)c3c2=O)cc1
inactive: [1] 1 | [2] 0.985 | [3] 0.987 | [4] 0.972 | [5] 0.988 | [6] 0.97 | [7] 0.994 | [8] 0.989 | [9] 0.993 | [10] 0.979 | [11] 0.997 | locus YCL061C, strain MRC1, stronger effect = lower value 0.989 | [12] 0.996 | [13] 0.991 | [14] 1 | [15] 0.987 | [16] 0.984 | [17] 1 | [18] 0.974 | [19] 0.987 | locus YDR195W, strain ref2 1.04 | [20] 0.983 | [21] 1 | [22] 0.997 | [23] 0.843 | [24] 0.987 | [25] 0.988 | [26] 0.99 | [27] 0.99 | [28] 0.99 | [29] 0.991 | [30] 0.946 | [31] 1 | [32] 0.982 | [33] 0.98 | [34] 0.992 | [35] 0.982 | [36] 0.995 | [37] 0.96 | [38] 0.994 | [39] 0.93 | [40] 0.991 | [41] 1.01 | [42] 0.996 | [43] 0.969 | [44] 0.998 | [45] 0.981 | [46] 0.986 | [47] 0.988 | [48] 0.986 | [49] 0.988 | [50] 0.989 | [51] 0.976 | [52] 0.987 | [53] 0.991 | [54] 0.998 | [55] 0.978 | [56] 0.987 | [57] 0.968 | [58] 0.971 | [59] 0.994 | [60] 0.988 | [61] 0.992 | [62] 0.987 | [63] 0.989 | [64] 0.987 | [65] 1.01 | [66] 0.987 | [67] 0.959 | [68] 0.977 | [69] 0.988 | [70] 0.995 | [71] 0.999 | [72] 0.994 | [73] 1 | [74] 1.01 | [75] 1.01 | [76] 1 | [77] 0.984 | [78] 0.974 | [79] 0.984 | [80] 0.885 | [81] 0.948 | [82] 0.972 | [83] 0.975 | [84] 0.964 | [85] 0.984
